# Screening data from PubChem BioAssay.
# FMDV antiviral = High Throughput Screening for Foot and Mouth Disease Virus Antivirals | FMDV antiviral cell-based qHTS | Potency, µM (top dose mostly 57.9 µM), for inactives: at the highest dose activity change, negative = inhibition, hits mostly inhibitors | 1.2% of 410,000 active | AID 1159524, 2015; calls by dose curve; tested in HEK293T cells; also: read-out not given here; nearly all actives have a fitted effect of over 45% in size
# AmpC inh detg = qHTS Inhibitors of AmpC Beta-Lactamase (assay with detergent). P00811. AmpC hydrolysis of nitrocefin, absorbance 480 nm, 0.01% Triton. Potency, µM (doses to about 114 µM), without a hit: at the highest dose activity change, negative = inhibition, actives largely listed as inhibitors. 0.041% of 370,000 active;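 also: 0% = no-compound wells and -100% = no-enzyme wells; nearly all actives have a fitted effect of over 25% in size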
# Target sequence (P00811 whole entry, looked up): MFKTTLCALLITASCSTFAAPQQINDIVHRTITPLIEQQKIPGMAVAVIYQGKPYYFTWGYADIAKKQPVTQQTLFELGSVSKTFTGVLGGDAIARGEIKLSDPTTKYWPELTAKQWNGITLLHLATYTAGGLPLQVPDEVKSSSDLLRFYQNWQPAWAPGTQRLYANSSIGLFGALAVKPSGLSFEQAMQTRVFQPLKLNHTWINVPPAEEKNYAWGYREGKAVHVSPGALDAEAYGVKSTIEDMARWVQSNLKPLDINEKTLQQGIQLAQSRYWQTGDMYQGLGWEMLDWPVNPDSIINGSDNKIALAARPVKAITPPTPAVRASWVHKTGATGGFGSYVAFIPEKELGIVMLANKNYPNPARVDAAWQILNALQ
#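 AmpC (5.3 nM in the dispensed reagent) in 20 mM phosphate pH 7.0 with 0.01% (detergent screen) or 0.0001% Triton X-100 was preincubated with compounds for 15 min at room temperature. Nitrocefin was then added from an 800 uM solution, and hydrolysis was followed at 480 nm.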
# AMA1-RON2 inh = qHTS for Inhibitors of AMA1-RON; Towards Development of Antimalarial Drug Lead: Primary Screen; Plasmodium falciparum AMA1 (3D7) - RON2 peptide interaction; AlphaScreen AMA1-biotinylated RON2 peptide binding; Potency, µM (titrated, usually from 58.2 µM), without a hit: at the highest dose activity change, negative = inhibition, most hits filed as inhibitors; 0.2% of 360,000 active; AID 720542, 2013;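 also: 0% = vehicle wells and -100% = peptide control; nearly all actives have a fitted effect of over 45% in size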
#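 AMA1 (3D7) with his tag at 25 nM final met compounds first, then biotinylated RON2 peptide at 25 nM; detection used donor plus acceptor beads, 10 µg/mL apiece, read by AlphaScreen after 30 min at room temperature.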
# AmpC inh no detg = qHTS Inhibitors of AmpC Beta-Lactamase (assay without detergent). Potency, µM (doses to about 57.1 µM), for the others: at the highest dose activity change, negative = inhibition, most hits filed as inhibitors. AmpC nitrocefin hydrolysis, absorbance 480 nm, 0.0001% Triton. 0.52% of 330,000 active;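 also: plate controls were no compound for no effect and no enzyme for full effect; nearly all actives have a fitted effect of over 20% in size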
#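 AmpC (5.3 nM in the dispensed reagent) in 20 mM phosphate pH 7.0 with 0.01% (detergent screen) or 0.0001% Triton X-100 was preincubated with compounds for 15 min at room temperature. Nitrocefin was then added from an 800 uM solution, and hydrolysis was followed at 480 nm.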
# Sm TGR inh = qHTS Assay for the Inhibitors of Schistosoma Mansoni Peroxiredoxins; 3% of 360,000 active; Potency, µM (doses to about 114 µM), inactives show at the top dose activity change, negative = inhibition, usual class: inhibitors; purified TGR, DTNB reduction, TNB absorbance 405 nm; Schistosoma mansoni thioredoxin glutathione reductase (TGR), Q962Y6; AID 485364, 2010; also: nearly all actives have a fitted effect of over 60% in size
#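 Kinetic colorimetric format: TGR-catalysed, NADPH-driven DTNB reduction monitored via TNB absorbance. Enzyme dispensed at 20 nM; compound exposure 15 min at room temperature before reaction start.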
# Starred values were filed as active, the others as inactive; ? = inconclusive; / = no result shown; [ ] = another dose, or the depositor's remark. This is a sample that favours compounds with a hit; in the whole collection about 4.1% have one here. Unless noted, calls follow the shape of the dose curve; as a rule, active = well fitted curve in the direction sought with a large enough effect; inconclusive = small, poorly fitted or top-dose-only effect, or another doubt; inactive = no such curve, though single readings can be large; an effect the other way counts as inactive or inconclusive. Unless noted, % is scaled to controls: 0 for no effect and ±100 for the full control effect; potency is read from the fitted curve at half-maximal effect.
SMILES,FMDV antiviral,AmpC inh detg,AMA1-RON2 inh,AmpC inh no detg,Sm TGR inh
NC(=O)c1ccc[n+]([C@@H]2OC(COP(=O)([O-])OP(=O)(O)OCC3OC(n4cnc5c(N)ncnc54)C(OP(=O)(O)O)C3O)C(O)C2O)c1 (stereo partly drawn),5%,/,/,/,/
Clc1ccccc1Cc1noc(CN2CCN(Cc3ccccn3)CC2)n1,9%,-1%,34%,39%,18µM*
O=C(CNC(=O)C12CC3CC(CC(C3)C1)C2)N1CCN(S(=O)(=O)c2cccs2)CC1,0%,?,-10%,6%,-18%
COc1ccc(C(C)=O)cc1COC(=O)c1ccc2ccccc2n1,8%,-8%,14%,-18%[11.4 µM],25µM*
Cc1oc(-c2ccc3c(c2)OCCO3)cc1C(=O)NCC(=O)O,28µM*,-8%,-17%,41%,-5%
COc1cc2c(cc1OC)C(c1cc(Br)ccc1F)N(C(=O)CCl)CC2 (stereo not drawn),28µM*,-1%,-5%,-1%,0.79µM*
Cc1nc(CCNC(=O)CC2C(=O)NCCN2Cc2ccccc2F)sc1C (stereo not drawn),-8%,-7%,-8%,45%,-30%
CC(C)(C)C1=CC=C(C(C)(C)C)C(=O)C1=O,/,8%,/,-10%,25µM*
NS(=O)(=O)c1cccc(NS(=O)(=O)c2ccc(/C=C/C(=O)OCC(=O)c3ccccc3)cc2)c1,-3%,-14%,-1%,3.5µM*,13%
Cc1oc(-c2ccc3c(c2)OCCO3)cc1C(=O)NC(CCC(=O)O)C(=O)O (stereo not drawn),41%,-2%,1%,-2%,-28%
CCc1c(C)c2ccc3c(c2oc1=O)CN(Cc1ccccc1)CO3,-2%,5%,/,/,-10%
COc1ccc2c(c1OC)C(=O)OC2Nc1nc(-c2ccc(-c3ccccc3)cc2)cs1 (stereo not drawn),?,-5%,-8%,-48%,-20%
CC(=O)NC(Cc1ccc(N(CCCl)CCCl)cc1)C(=O)O (stereo not drawn),/,?,?,-39%,?
COc1ccc2c(C)c(CCC(=O)NCCc3ccc(Cl)cc3)c(=O)oc2c1,-24%,4%,/,/,10%
NC(Cc1ccc(OC(F)F)cc1)C(=O)O (stereo not drawn),-11%,3%,23%,-31%,35µM*
COc1ccc(-n2c(Cc3cccn3C)nnc2SCC(=O)N2CCOCC2)cc1,-2%,?,-2%,62%,-18%
CCOc1ccc(CNC(=O)c2cnc3sc(N(CC)CC)nn3c2=O)cc1OC,-6%,-7%,/,/,4%
CCC(=NCc1ccco1)c1c(O)n(C)c(=O)n(C)c1=O,-4%,7%,4%,-3%,25µM*
O=C(Nc1ccc2c(c1)OCCO2)c1ccc(Br)c(S(=O)(=O)N2CCOCC2)c1,18µM*,-13%,-7%,-5%,12%
O=C(Nc1ccncc1)C1CCCN(S(=O)(=O)c2cccc3cccnc23)C1 (stereo not drawn),?,?,0%,45µM*,-2%
CC(C)Oc1ccc(C(=O)Nc2nonc2-c2ccc(OC(C)C)cc2)cc1,4%,23%,/,/,-1%
CCOC(=O)[C@]12Cc3cc(Cl)ccc3[C@H]1N(C)C(=O)c1ccccc12,?,/,4%,/,/
COc1ccc(C(C)=O)cc1COC(=O)c1cc(=O)c2ccccc2o1,-7%,-7%,8%,-4%,1.8µM*
CC(=O)N1CCC2(CC1)C(C#N)=C(N)OC1=C2C(=O)CC(C)(C)C1,-2%,-1%,11%,-16%,-8%
Cc1cnc(NC(=O)CSc2nnc3ncccn23)s1,-10%,7%,-6%,-12%,-34%
SMILES,FMDV antiviral,AmpC inh detg,AMA1-RON2 inh,AmpC inh no detg,Sm TGR inh
Cc1ccc(-c2cc(C(=O)Nc3ccccn3)c3ccccc3n2)o1,-19%,-12%,-5%,-43%,18µM*
O=C(CC1C(=O)OCCN1Cc1ccccc1)Nc1cccc(Cl)c1 (stereo not drawn),-4%,0%,/,/,?
Cc1nn(Cc2ccc(Cl)cc2Cl)c(C)c1NC(=O)CCl,22µM*,-14%,-1%,0%,40µM*
Cc1cc(C)c(S(=O)(=O)c2ccccc2C)c(SCC(C)C)n1,-9%,0%,24%,0.25µM*,1%
Cc1csc(=O)n1CCC(=O)OCC(=O)NCc1ccc(Cl)cc1Cl,-9%,-16%,-3%,-10%,-1%
Cc1ccc(NS(=O)(=O)c2ccc3nc(-c4ccccc4)[nH]c3c2)c(Cl)c1,-15%,7%,/,/,-3%
Cc1ncc2c(c1CNC(=O)c1cncs1)CCN(C(=O)c1cccc(-c3cccc(F)c3)c1)C2,-4%,/,/,/,/
O=C(NCC1Cc2cccc(-c3nccs3)c2O1)c1ccnc(Cl)c1 (stereo not drawn),10%,/,/,/,/
C=CCn1c(C)cc(C(=O)COC(=O)c2ccc(N)c([N+](=O)[O-])c2)c1C,-28%,-13%,-14%,-18%,-5%
COc1ccccc1N1CCN(C(=O)c2cc(C3CC3)on2)CC1,-5%,?,-10%,20µM*,-30%
CCCN1CCC2(CC1)NC(C(=O)O)Cc1c2[nH]c2ccccc12 (stereo not drawn),4%,7%,7%,-10%,25µM*
C=CCN(CC=C)Cc1c(O)ccc2c(=O)c(-c3ccccc3)coc12,21%,-1%,9%,-25%,13µM*
O=C(CN1CCN(Cc2ccccc2Cl)C1=O)NCc1ccccc1Cl,34%,9%,/,/,5µM*
Cc1occc1-c1nnc(SCC(=O)c2c[nH]c3ccccc23)n1C,13%,-1%,8%,-6%,18µM*
Oc1ccc(NCc2cccs2)cc1,27%,0%,62%,-39%,50µM*
CCOc1ccc(CN(C)C(C)C(=O)Nc2ccc([N+](=O)[O-])cc2Cl)cc1OC (stereo not drawn),22µM*,?,14%,-19%,2%
CC1=C(C(=O)Nc2cccnc2)C(c2ccc(Cl)cc2)n2nc(SCc3ccccc3)nc2N1 (stereo not drawn),-11%,5%,/,/,-2%
O=C(CNC(=O)C12CC3CC(CC(C3)C1)C2)N1CCN(S(=O)(=O)/C=C/c2ccccc2)CC1,40µM*,0%,-11%,4%,2%
COC(=O)C1Cc2c([nH]c3ccccc23)C2(CCN(Cc3ccccc3)CC2)N1 (stereo not drawn),-1%,-2%,2%,18%,-9%
CCC1(c2ccccc2)NC(=O)N(CC(=O)Nc2cc(S(=O)(=O)N3CCCCC3)ccc2N(C)C)C1=O (stereo not drawn),1%,?,4%,-15%,4%
CS/C(=N\S(=O)(=O)c1ccc(Cl)cc1)c1ccccc1,36%,-1%,-3%,-8%,-8%
Cc1ncc2c(c1CNC(=O)c1ccsc1)CCN(C(=O)c1c(F)cccc1Cl)C2,-8%,/,/,/,/
